Measurements reported in PubChem BioAssay (NCI).
About 83,000 compounds went through this panel and 20% of them were active in at least one assay; those are over-represented in the sample as a whole.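 Interpretation: 100, growth as untreated; towards 0, rising growth inhibition; 0, no net growth; 0 to -100, cell death. Compounds scoring below 10 were considered active.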 Values without a mark were called inactive. Calls of active or inactive are those of the source.

Assays:
Assay in all cases: NCI-60 one-dose screen, 48 h (100 = growth as untreated, 0 = no growth, -100 = all killed)
Conditions in all cases: 10 µM unless noted
DU-145 prostate = test system: DU-145 prostate
K-562 leukemia = test system: K-562 leukemia
MALME-3M melanoma = test system: MALME-3M melanoma
MDA-MB-231 breast = test system: MDA-MB-231 breast
RXF 393 renal = test system: RXF 393 renal
SF-268 CNS = test system: SF-268 CNS
SF-295 CNS = test system: SF-295 CNS
SF-539 CNS = test system: SF-539 CNS
UACC-257 melanoma = test system: UACC-257 melanoma
M14 melanoma = test system: M14 melanoma
HCT-15 colon = test system: HCT-15 colon
HT29 colon = test system: HT29 colon
SNB-75 CNS = test system: SNB-75 CNS
SNB-19 CNS = test system: SNB-19 CNS
U251 CNS = test system: U251 CNS
PC-3 prostate = test system: PC-3 prostate
SK-MEL-5 melanoma = test system: SK-MEL-5 melanoma
UACC-62 melanoma = test system: UACC-62 melanoma
LOX IMVI melanoma = test system: LOX IMVI melanoma
SK-MEL-28 melanoma = test system: SK-MEL-28 melanoma

SMILES | growth (DU-145 prostate) | growth (K-562 leukemia) | growth (MALME-3M melanoma) | growth (MDA-MB-231 breast) | growth (RXF 393 renal) | growth (SF-268 CNS) | growth (SF-295 CNS) | growth (SF-539 CNS) | growth (UACC-257 melanoma) | growth (M14 melanoma) | growth (HCT-15 colon) | growth (HT29 colon) | growth (SNB-75 CNS) | growth (SNB-19 CNS) | growth (U251 CNS) | growth (PC-3 prostate) | growth (SK-MEL-5 melanoma) | growth (UACC-62 melanoma) | growth (LOX IMVI melanoma) | growth (SK-MEL-28 melanoma)
Cc1cc(NCc2cc(Nc3ccnc4cc(Cl)ccc34)ccc2F)nc(N2CCN(C)CC2)n1 | 23.4% | -37.2% (active) | -68.3% (active) | -43.9% (active) | -27.1% (active) | 12.6% | -60.9% (active) | -75.3% (active) | -59.7% (active) | -73.1% (active) | -42.9% (active) | -24.5% (active) | -50.9% (active) | 29.7% | -28.2% (active) | 21.5% | -98% (active) | -63.8% (active) | -86.6% (active) | -70% (active)
O=c1c2cc(F)ccc2sc2c(NCCN3CCCCC3)nc3ccccc3c12 | 53.5% | -30.8% (active) | 58.5% | 35.5% | 39.7% | 49.7% | 56% | 70.1% | 65.1% | -61.7% (active) | 13.7% | 10.7% | 37.3% | 66.6% | 40.1% | 53.1% | 70.1% | 36.7% | -62.8% (active) | -14.9% (active)
Cc1ccc(Nc2nc(N)nc(CSCC(=O)NN)n2)cc1 | 103% | 96.6% | 111% | 98.9% | 103% | 97.9% | 99.3% | 95.1% | 108% | 114% | 101% | 106% | 85.2% | 98.5% | 92.9% | 93% | 101% | 90.8% | 95.2% | 99.9%
O=C(O)CN1C(=O)CCC1=O | 109% | 111% | 104% | 90.7% | 111% | 99.8% | 99.1% | 99% | 104% | 111% | 103% | 90.6% | 95.3% | 108% | 105% | 108% | 103% | 108% | 102% | 107%
COc1ccccc1CNCCCN1C(=O)c2ccc3c4c(ccc(c24)C1=O)C(=O)N(CCCNCCCCN)C3=O | -71.1% (active) | 3.21% (active) | -80.7% (active) | 9.4% (active) | -80.9% (active) | 0.101% (active) | 0.192% (active) | -75.3% (active) | -71.8% (active) | -80.2% (active) | 12.7% | -23.9% (active) | -95.3% (active) | -57.8% (active) | -67.4% (active) | -11.8% (active) | -98.3% (active) | -60.1% (active) | -16.3% (active) | -94.1% (active)
Cc1cc(=O)[nH]c(N=Nc2c(O)[nH]c3ccccc23)n1 | 117% | 116% | 127% | 97.2% | 117% | 105% | 114% | 105% | 112% | 100% | 109% | 106% | 105% | 103% | 103% | 97.9% | 103% | 106% | 99.8% | 111%
CCCCCc1nc2c(c3c1CCCC3)CCCC2 | 114% | 37.3% | 102% | 104% | 80% | 105% | 81.6% | 93.2% | 82.5% | 103% | 74.8% | 55.4% | 82.1% | 72.8% | 83.7% | 64.9% | 83.8% | 82.2% | 88.3% | 100%
c1ccc2cc3nc4cc5ccccc5cc4nc3cc2c1 | 110% | 95.1% | 134% | 86.6% | 137% | 97.7% | 134% | 108% | 98.2% | 101% | 96.9% | 103% | 89.3% | 97.2% | 101% | 85% | 102% | 96.5% | 86.1% | 96.9%
